Shown are actives, neighbours in structure and some others; about 1.6% of the full set was active somewhere.
eIF4E 4G PPI: eIF4E/eIF4G interaction inhibition in translation initiation | P63073+Q04637 | TR-FRET eIF4E-eIF4GI(517-606) binding, 2 h | inhibition, % at 21.7 µM | hit rate 0.37% among 220,000 | AID 782;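 active = inhibition above about 30%, limit read from the data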;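 note: 0% = full FRET control wells and 100% = background wells lacking eIF4GI fragment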
eIF4H FP inh: inhibitors of RNA binding by human eIF4H | eIF4H fluorescence polarization binding assay | hit rate 0.94% among 290,000 | AID 2012 | Q15056 | inhibition, % at 35 µM;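 note: calls also rest on retests at 20 µM and on dose response follow-up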
MLLE-PAM2 inh: blocks PAM2 peptide binding to the PABP1 MLLE domain | P11940 | hit rate 0.36% among 360,000 | GST-MLLE / FITC-PAM2 fluorescence polarization | inhibition, % at 20 µM; in the data active = inhibition above about 35%, passing the limit was not always enough;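 note: plate controls were DMSO wells with GST-MLLE for no effect and wells lacking GST-MLLE protein for full effect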
Target sequence (P11940 whole entry, looked up, the tested form may be a part): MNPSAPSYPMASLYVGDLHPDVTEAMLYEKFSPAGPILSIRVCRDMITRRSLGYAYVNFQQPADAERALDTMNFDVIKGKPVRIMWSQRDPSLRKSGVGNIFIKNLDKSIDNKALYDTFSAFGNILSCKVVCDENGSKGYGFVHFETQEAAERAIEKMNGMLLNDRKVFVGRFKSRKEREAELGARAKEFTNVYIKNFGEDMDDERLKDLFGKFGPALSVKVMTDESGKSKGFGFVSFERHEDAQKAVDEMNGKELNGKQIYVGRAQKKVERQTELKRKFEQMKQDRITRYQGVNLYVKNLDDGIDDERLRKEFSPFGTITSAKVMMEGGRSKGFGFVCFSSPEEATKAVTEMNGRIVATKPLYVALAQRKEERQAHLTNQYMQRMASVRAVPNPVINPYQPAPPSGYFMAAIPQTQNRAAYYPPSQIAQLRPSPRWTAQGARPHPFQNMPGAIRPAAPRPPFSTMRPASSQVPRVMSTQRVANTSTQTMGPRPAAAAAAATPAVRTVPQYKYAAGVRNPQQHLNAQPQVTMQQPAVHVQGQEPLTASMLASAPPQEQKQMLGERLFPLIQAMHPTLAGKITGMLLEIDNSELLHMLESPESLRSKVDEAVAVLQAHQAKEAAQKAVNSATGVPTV
PABP polyA inh: blocks human PABP binding to poly(A) RNA | P11940 | hit rate 1% among 290,000 | calls only at 35 µM | AID 2014 | fluorescence polarization;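 note: calls also rest on retests at 20 µM and on dose response follow-up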
PERK inh: blocks human PERK kinase. Q9NZJ5. CHO PERK-DD fusion, SEAP luminescence translation reporter. inhibition, % at 5.6 µM. hit rate 0.17% among 220,000. AID 1416;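 active = inhibition above the mean inhibition of all tested compounds plus 3 SD, set separately per screening campaign, cut at about 2.9% in these data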;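 note: PERK kinase domain activated by AP20187 dimerizer at 100 nM; 0% = DMSO with dimerizer and 100% = rapamycin at 8.4 µM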
* hit, by the source's call; i = inactive; ? = inconclusive; · = no result shown; + = active, no number; [ ] = remark or other dose. Unless noted, the rule behind the calls is not given here.

SMILES | eIF4E 4G PPI | eIF4H FP inh | MLLE-PAM2 inh | PABP polyA inh | PERK inh
O=C(NC(=S)Nc1ccccc1)c1csnn1 | 4 | 2 | 37* | i | 0
CSc1ccccc1NC(=O)CN(C)CC(=O)Nc1ccccc1N1CCOCC1 | 2 | + | -5 | i | 0
O=C(c1ccccc1)N1CCSC1=S | -3 | -3 | 5 | i | 3.0*
CC(=O)c1cccc(NC(=S)NC(=O)c2cccc(Cl)c2)c1 | -6 | 3 | 26 | i | 1
COc1ccc(Nc2nc3[nH]c(=O)cc(O)c3s2)cc1 | 4 | 56* | -19 | i | 1
COc1ccc(CCNC(=O)c2cc(-c3ccco3)nc3ccccc23)cc1 | · | 75* | · | + | ·
CCC(NS(=O)(=O)c1ccc2c(c1)NC(=O)C(C)C(=O)N2)c1cccs1 (centres undefined) | · | -11 | 1 | i | ·
CCN1CCC(NCCc2ccc(F)cc2)CC1 | · | -2 | 0 | i | ·
NC(=O)CSc1nnc(CNc2ccc(F)cc2)n1CC1CCCO1 (centres undefined) | 3 | 5 | 1 | i | 3.0*
COc1cc(CCC(=O)Nc2ccc(Br)c(C(F)(F)F)c2)cc(OC)c1OC | -1 | + | 1 | + | -1
CC(=O)c1ccc(Oc2cnccn2)cc1 | 0 | -1 | 1 | i | 1
COc1ccc(C2CC(c3cccs3)=NN2S(C)(=O)=O)cc1 (centres undefined) | 0 | -7 | -6 | i | 2
Cc1nnc(SCC(=O)Nc2cccc(Cl)c2)n1CC1CCCO1 (centres undefined) | · | 2 | -11 | i | ·
CCCCn1c(=O)c(CCC(=O)OCC(=O)NC(=O)NCCC(C)C)nc2ccccc21 | 11 | + | 18 | i | 0
COc1ccc(C2=CC(=O)C=CC2=O)cc1 | 41* | -4 | · | i | 1
Oc1c(Br)cc(Br)cc1/C=N/n1c(-c2ccccc2)n[nH]c1=S | · | 1 | -57 | i | ·
CCc1nnc(NS(=O)(=O)c2ccc(NC(=S)NC(=O)/C=C/c3ccc(C(C)C)cc3)cc2)s1 | 64*[fluorescence artefact?] | 33 | 32 | i | 0
NC(=S)n1[nH]c(-c2ccc([N+](=O)[O-])cc2)c(N=Nc2ccccc2[N+](=O)[O-])c1=O | -19 | 38 | 32 | i | 0
Cc1cccc2cc(=O)[nH]c(C)c12 | -5 | 0 | -86 | + | 0
CCOC(=O)C1=C(c2ccccc2)N=c2s/c(=C\c3ccco3)c(=O)n2C1c1cccs1 (centres undefined) | 2 | 75 | -97 | i | -1
Oc1c(Br)cc(Br)cc1C=Nc1cccnc1 | · | 32 | 39* | i | ·
Cc1cc(C)cc(-n2cccc2/C=C2/C(=N)N3C(=NC2=O)SN=C3S(C)(=O)=O)c1 | 13 | 29* | -36 | + | 1
Cc1cc2c(c(=O)o1)C(Cc1ccccc1)C(C#N)=C(N)O2 (centres undefined) | -4 | 70* | -15 | + | 0
Cn1c(=O)c2c(n(C)c1=O)n(C)c(=O)n2C | · | · | -9 | · | ·
C[C@@H]1CN([C@@H](C)CO)C(=O)c2cc(N(C)C)ccc2O[C@@H](C)CCCCO[C@@H]1CN(C)Cc1ccc2c(c1)OCO2 | · | · | -2 | · | ·
SMILES | eIF4E 4G PPI | eIF4H FP inh | MLLE-PAM2 inh | PABP polyA inh | PERK inh
NC(=S)n1[nH]c(-c2ccc([N+](=O)[O-])cc2)c(N=Nc2cccc([N+](=O)[O-])c2)c1=O | 13 | · | 42* | · | 0
Oc1c(C(c2ccccn2)N2CCC(Cc3ccccc3)CC2)cc(Cl)c2cccnc12 (centres undefined) | 3 | 19 | · | i | 1
CCCS(=O)(=O)N1CCN(S(=O)(=O)c2ccccc2)CC1 | 64* | -4 | -7 | i | -1
Cc1ccc(-c2cc(-c3ccc(C)o3)nc(N)c2C#N)cc1 | 12 | ? | -17 | ? | 0
Cc1cccc(NC(=O)CCS(=O)(=O)c2ccc3c(c2)NC(=O)CS3)n1 | · | 64 | 20 | + | ·
C(=N\NC1=Nc2cccc3cccc1c23)/c1ccccc1 | 4 | ? | -69 | i | 0
COc1cccc2c1cc1c(=O)n(CC(=O)NCc3ccccn3)nc(C)n12 | · | -15 | 15 | i | ·
COc1ccc2[nH]c(=O)c(CN(CCN3CCCC3)C(=O)Nc3ccccc3Cl)cc2c1 | 58* | -3 | -1 | i | ·
C=CCNC(=O)Cn1nnc(-c2ccc(-c3ccc(OC)cc3)cc2)n1 | · | 10 | 0 | i | ·
CC1=NN(CCC#N)C(=O)/C1=C/c1ccc(N(C)C)cc1 | -2 | 77* | -84 | i | 0
CC(=O)c1c(C)nc(-c2ccc(Cl)cc2)nc1N=CN(C)C | 60* | 14 | -8 | i | 0
S=C(NNc1cccc(Cl)c1)NC1CCCCC1 | -2 | 3 | -83 | + | -1
c1ccc(CC2CCN(C3=Nc4cccc5cccc3c45)CC2)cc1 | 2 | 92* | -30 | i | -1
CC(C)C(NC(=O)c1ccccc1)C(=O)NC1=NCCS1 (centres undefined) | 3 | 0 | 44* | i | 0
CCOc1ccc(N(CC(=O)NC(C)(C)C)C(=O)CCC(=O)Nc2nccs2)cc1 | · | -4 | -2 | i | ·
COCCCN1C(=O)/C(=C\c2ccc3c(c2)OCO3)C(C(=O)OC)=C1C | -1 | 16 | 2 | i | 3.2*
ClN=C1C=CC=CC1=NCl | · | · | 14 | · | ·
c1ccc(CN2CCN(C3=Nc4cccc5cccc3c45)CC2)cc1 | -3 | 94* | -22 | i | 0
CC(C)[C@@H](C(=O)NCC1CCC(C(=O)O)CC1)n1nnc2ccccc2c1=O (some centres undefined) | 0 | 1 | 7 | i | 1
O=C(/C=C/c1ccc2ccccc2n1)c1cc(Cl)ccc1O | 3 | 67 | -62 | + | -1
Cc1sc2nc3ccc(NCc4ccco4)nn3c(=O)c2c1C | -14 | 24 | 41* | i | 0
COc1ccc(S(=O)(=O)N(C)C(C)CCc2ccco2)cc1 (centres undefined) | · | 9 | 2 | i | ·
O=C(Nc1ccc(Cl)c(Cl)c1)Nc1nnc(-c2ccncc2)s1 | 38* | 74* | -6 | + | 0
Cc1cccc(NC2SC(=O)NC2=O)c1 (centres undefined) | -3 | 6 | 52* | i | -1
COc1cccc(NC(=O)C(c2ccccc2)N2CCN(CC(=O)N3CCOCC3)CC2)c1 (centres undefined) | · | · | -24 | · | ·
Cc1ccc(NC(=O)CN2C(=O)NC(C)(C3CC3)C2=O)cc1S(=O)(=O)N1CCCCC1 (centres undefined) | · | · | 1 | · | ·
CCOc1ccc(-n2c(-c3ccco3)n[nH]c2=S)cc1 | 34*[fluorescence artefact?] | -4 | -1 | i | 2
CC(C)(C)c1cc(NCc2ccccn2)n2ncc(-c3ccc(Cl)cc3)c2n1 | 5 | -1 | 14 | i | 1
FC(F)(F)c1ccccc1-n1c(CN2CCCCC2)n[nH]c1=S | 85* | 0 | -39 | i | 1
CCN(CC(=O)Nc1c(F)cccc1F)C(=O)C1CC(=O)N(c2ccccc2OC)C1 (centres undefined) | · | 10 | -3 | + | ·
